Test results: PubChem BioAssay (Tox21)
“And” between values parts separate entries of the source, which are not always exact repeats. Equal entries are not always repeated. The source made the active and inactive calls. Unless noted, calls come from the whole dose curve; as a rule, active = well fitted curve in the direction sought with a large enough effect in the repeat runs; inconclusive = weak or mixed curves; inactive = no such curve, though single readings can be large; an effect the other way counts as inactive or inconclusive.

Columns and labels:
[1] = qHTS assay to identify small molecule antagonists of the thyroid receptor (TR) signaling pathway (AID 743065); note: nearly all actives have a fitted effect of over 55% in size; note: potency is the fitted concentration of half-maximal effect
How it was run: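 Antagonism measured as loss of luciferase signal in GH3 cells stably carrying a TRE-luciferase reporter, co-treated with compound and T3 (1 nM final) for 23.5 h at 37 C. Viability was read in the same well by CellTiter-Fluor.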

[2] = tested on: thyroid hormone receptor (rat, GH3 cells); assay: qHTS assay to identify small molecule agonists of the thyroid receptor (TR) signaling pathway (AID 743066; calls by dose curve)
[3] = target: Estrogen receptor (Homo sapiens) (UniProt P03372); assay: qHTS assay to identify small molecule antagonists of the estrogen receptor alpha (ER-alpha) signaling pathway (AID 743069; active = well fitted curve in the direction sought with a large enough effect in the signal ratio in the repeat runs, not every such curve was filed as active; inconclusive = weak or mixed curves, or effect the other way; inactive = no such curve, though single readings can be large or run the other way; the % refers to the signal ratio; note: potency is the fitted concentration of half-maximal effect)
Chain of Estrogen receptor (Homo sapiens) (P03372 whole entry, looked up): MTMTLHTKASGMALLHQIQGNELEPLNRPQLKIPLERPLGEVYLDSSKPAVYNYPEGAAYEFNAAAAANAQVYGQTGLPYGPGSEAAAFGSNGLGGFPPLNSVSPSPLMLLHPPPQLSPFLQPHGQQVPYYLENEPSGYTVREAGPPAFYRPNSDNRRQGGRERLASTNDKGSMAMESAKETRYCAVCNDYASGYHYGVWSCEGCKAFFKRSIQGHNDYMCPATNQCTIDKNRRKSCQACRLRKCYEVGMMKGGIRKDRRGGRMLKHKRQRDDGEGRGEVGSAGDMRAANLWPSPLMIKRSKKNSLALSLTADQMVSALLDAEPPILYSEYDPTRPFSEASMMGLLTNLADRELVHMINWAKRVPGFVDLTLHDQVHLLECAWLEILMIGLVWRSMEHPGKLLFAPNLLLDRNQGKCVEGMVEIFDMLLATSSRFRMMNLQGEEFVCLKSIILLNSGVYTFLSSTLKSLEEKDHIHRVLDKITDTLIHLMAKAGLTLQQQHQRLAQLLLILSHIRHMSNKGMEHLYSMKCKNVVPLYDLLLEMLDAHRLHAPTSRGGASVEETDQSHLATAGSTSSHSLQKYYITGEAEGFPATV
How it was run: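 Compound effects are measured against 17beta-estradiol stimulation in HEK293 cells with a UAS-controlled beta-lactamase reporter for ER-alpha. Exposure lasts 18 hr at 37C; LiveBLAzer B/G FRET substrate follows for 2 hr at room temperature.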

[4] = qHTS assay to identify small molecule antagonists of the estrogen receptor alpha (ER-alpha) signaling pathway - cell viability counter screen (AID 743074; calls by dose curve;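 note: HEK293 cells carrying ER-alpha-UAS-bla reporter stimulated with 17beta-estradiol; nearly all actives have a fitted effect of over 45% in size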; note: potency is the fitted concentration of half-maximal effect)
[5] = target: Estrogen receptor (Homo sapiens) (UniProt P03372); assay: qHTS assay to identify small molecule agonists of the estrogen receptor alpha (ER-alpha) signaling pathway (AID 743075; calls by dose curve; note: potency is the fitted concentration of half-maximal effect)
[6] = qHTS assay to identify small molecule antagonists of the estrogen receptor alpha (ER-alpha) signaling pathway using the BG1 cell line (AID 743080; calls by dose curve;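 note: BG1 cells stimulated with 17beta-estradiol alongside compound; nearly all actives have a fitted effect of over 25% in size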; note: potency is the fitted concentration of half-maximal effect); settings: BG1Luc4E2 ERE-luciferase antagonist mode, luminescence; activity change, negative = inhibition: at 70.3 µM (top of the series)
How it was run: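 BG1-Luc-4E2 cells (endogenous full-length ER-alpha, 4xERE luciferase) hormone-starved 5 days in charcoal-stripped FBS, plated 4,000/well for 24 h, then compound plus 17beta-estradiol for 21.5 h at 37 C; ONE-Glo luminescence read.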

[7] = qHTS assay to identify small molecule antagonists of the estrogen receptor alpha (ER-alpha) signaling pathway using the BG1 cell line - cell viability counter screen (AID 743081);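 note: compound given together with 17beta-estradiol as the ER stimulus; nearly all actives have a fitted effect of over 45% in size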; note: potency is the fitted concentration of half-maximal effect
[8] = target: Aromatase (Homo sapiens) (UniProt P11511); assay: qHTS assay to identify aromatase inhibitors (AID 743083); note: nearly all actives have a fitted effect of over 55% in size; note: potency is the fitted concentration of half-maximal effect
Chain of Aromatase (Homo sapiens) (P11511 whole entry, looked up): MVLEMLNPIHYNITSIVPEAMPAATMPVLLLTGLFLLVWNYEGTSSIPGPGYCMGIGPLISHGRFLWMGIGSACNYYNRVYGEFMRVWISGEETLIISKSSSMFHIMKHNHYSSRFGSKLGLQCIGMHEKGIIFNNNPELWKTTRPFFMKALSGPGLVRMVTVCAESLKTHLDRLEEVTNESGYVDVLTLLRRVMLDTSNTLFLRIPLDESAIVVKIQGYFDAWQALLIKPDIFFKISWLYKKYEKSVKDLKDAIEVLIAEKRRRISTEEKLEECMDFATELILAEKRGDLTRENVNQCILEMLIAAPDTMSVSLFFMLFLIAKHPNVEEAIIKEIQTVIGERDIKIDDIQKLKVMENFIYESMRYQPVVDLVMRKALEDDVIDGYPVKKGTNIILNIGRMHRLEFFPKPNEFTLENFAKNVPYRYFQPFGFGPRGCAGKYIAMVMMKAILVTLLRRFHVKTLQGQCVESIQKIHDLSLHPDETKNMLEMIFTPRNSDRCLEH

[9] = qHTS assay to identify aromatase inhibitors - cell viability counter screen (AID 743084);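 note: cells stimulated with testosterone during compound exposure; nearly all actives have a fitted effect of over 55% in size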; note: potency is the fitted concentration of half-maximal effect
[10] = target: Aryl hydrocarbon receptor (Homo sapiens) (UniProt P35869); assay: qHTS assay to identify small molecule that activate the aryl hydrocarbon receptor (AhR) signaling pathway (AID 743085); note: nearly all actives have a fitted effect of over 15% in size; note: potency is the fitted concentration of half-maximal effect;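 for activation: HG2L7.5c1 human HepG2 liver cells with stably integrated DRE-driven firefly reporter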
Chain of Aryl hydrocarbon receptor (Homo sapiens) (P35869 whole entry, looked up): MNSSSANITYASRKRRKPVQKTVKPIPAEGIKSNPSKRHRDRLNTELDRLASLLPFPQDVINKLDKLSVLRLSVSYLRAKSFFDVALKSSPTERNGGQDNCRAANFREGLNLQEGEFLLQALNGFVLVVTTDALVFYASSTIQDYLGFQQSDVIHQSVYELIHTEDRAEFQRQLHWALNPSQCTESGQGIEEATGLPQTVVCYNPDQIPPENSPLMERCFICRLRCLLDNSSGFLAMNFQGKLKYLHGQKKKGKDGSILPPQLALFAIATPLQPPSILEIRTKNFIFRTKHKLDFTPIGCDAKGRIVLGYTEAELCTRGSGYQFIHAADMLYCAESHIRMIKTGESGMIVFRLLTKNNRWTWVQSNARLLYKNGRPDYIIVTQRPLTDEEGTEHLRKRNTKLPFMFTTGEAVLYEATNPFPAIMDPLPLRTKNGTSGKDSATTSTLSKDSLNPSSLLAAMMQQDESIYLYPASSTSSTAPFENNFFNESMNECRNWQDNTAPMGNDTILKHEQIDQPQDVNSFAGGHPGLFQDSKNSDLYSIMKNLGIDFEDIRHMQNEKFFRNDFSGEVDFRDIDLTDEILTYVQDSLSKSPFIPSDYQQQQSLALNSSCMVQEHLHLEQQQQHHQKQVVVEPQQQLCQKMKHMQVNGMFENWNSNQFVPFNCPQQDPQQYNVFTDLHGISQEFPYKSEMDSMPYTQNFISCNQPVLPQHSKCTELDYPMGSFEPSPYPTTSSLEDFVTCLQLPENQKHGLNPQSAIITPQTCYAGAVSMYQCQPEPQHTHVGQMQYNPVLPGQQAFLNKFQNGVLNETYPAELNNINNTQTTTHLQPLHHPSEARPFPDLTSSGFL
How it was run: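 Luminescence (ONE-Glo) from a dioxin-responsive-element luciferase reporter in HG2L7.5c1 HepG2 cells after 24 hr compound exposure at 37C; viability measured by CellTiter-Fluor fluorescence beforehand.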

[11] = qHTS assay to identify small molecule that activate the aryl hydrocarbon receptor (AhR) signaling pathway - cell viability counter screen (AID 743086); note: nearly all actives have a fitted effect of over 45% in size; note: potency is the fitted concentration of half-maximal effect
How it was run: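 Cytotoxicity counter screen: CellTiter-Fluor signal (30 min, 37 C) in 4000 HepG2 cells/well carrying the DRE-luciferase reporter, following 24 h compound exposure at 37 C.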

[12] = target: Peroxisome proliferator-activated receptor gamma (Homo sapiens) (UniProt P37231); assay: qHTS assay to identify small molecule agonists of the peroxisome proliferator-activated receptor gamma (PPARg) signaling pathway (AID 743094; active = well fitted activation curve with a large enough effect in the signal ratio in the repeat runs, not every such curve was filed as active; inconclusive = weak or mixed curves, or effect the other way; inactive = no such curve, though single readings can be large or run the other way; the % refers to the signal ratio)
Chain of Peroxisome proliferator-activated receptor gamma (Homo sapiens) (P37231 whole entry, looked up): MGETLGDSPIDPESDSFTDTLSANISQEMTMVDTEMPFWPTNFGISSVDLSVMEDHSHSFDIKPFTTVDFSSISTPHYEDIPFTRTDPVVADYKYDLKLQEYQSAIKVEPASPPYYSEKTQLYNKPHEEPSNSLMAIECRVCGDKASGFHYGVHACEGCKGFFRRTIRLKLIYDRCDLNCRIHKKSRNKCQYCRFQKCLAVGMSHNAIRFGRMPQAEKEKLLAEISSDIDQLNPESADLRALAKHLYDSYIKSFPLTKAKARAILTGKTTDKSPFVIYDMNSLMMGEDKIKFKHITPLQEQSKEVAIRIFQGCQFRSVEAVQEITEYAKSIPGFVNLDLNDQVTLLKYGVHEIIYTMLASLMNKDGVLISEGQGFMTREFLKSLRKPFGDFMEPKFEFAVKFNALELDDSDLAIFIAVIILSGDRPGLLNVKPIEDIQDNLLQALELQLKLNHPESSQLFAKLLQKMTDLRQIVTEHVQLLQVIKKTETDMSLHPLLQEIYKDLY
How it was run: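 Beta-lactamase FRET fluorescence was the read-out after a 1 h room-temperature substrate step, following 17 h compound treatment at 37C of HEK293H cells expressing a UAS-driven bla reporter responsive to PPARg.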

[13] = target: Peroxisome proliferator-activated receptor gamma (Homo sapiens) (UniProt P37231); assay: qHTS assay to identify small molecule antagonists of the peroxisome proliferator-activated receptor gamma (PPARg) signaling pathway (AID 743191; calls by dose curve; note: nearly all actives have a fitted effect of over 30% in size; note: potency is the fitted concentration of half-maximal effect)
How it was run: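 Beta-lactamase reporter under UAS control in HEK293H PPARg-bla cells; compound treatment 17 h at 37C. Read-out: fluorescence intensity after 1 h room-temperature incubation with LiveBLAzer B/G FRET substrate.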

[14] = qHTS assay to identify small molecule antagonists of the peroxisome proliferator-activated receptor gamma (PPARg) signaling pathway - cell viability counter screen (AID 743194); note: nearly all actives have a fitted effect of over 55% in size; note: potency is the fitted concentration of half-maximal effect
How it was run: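 Viability was measured as CellTiter-Glo luminescence in GeneBLAzer PPARg UAS-bla HEK293H cells. These cells had been exposed 17 h at 37 C to compounds together with rosiglitazone at 50 nM final, with the beta-lactamase readout taken in the same wells.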

[15] = qHTS assay for small molecule agonists of the antioxidant response element (ARE) signaling pathway - cell viability counter screen (AID 743203; calls by dose curve; note: nearly all actives have a fitted effect of over 55% in size; note: potency is the fitted concentration of half-maximal effect)
How it was run: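 HepG2 cells carrying ARE-driven beta-lactamase; 2,000 cells/well; 5 hrs plating; compound pinned from DMSO; 16 hrs 37C/5% CO2; CellTiter-Glo added; 30 min RT; luminescence.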

[16] = qHTS assay for small molecule activators of the heat shock response signaling pathway - cell viability counter screen (AID 743209); note: nearly all actives have a fitted effect of over 50% in size; note: potency is the fitted concentration of half-maximal effect
How it was run: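 Luminescence from CellTiter-Glo, added after the beta-lactamase FRET read, gave the viability signal. Cells were HSE-bla HeLa treated with DMSO-dissolved compounds for 5 h at 37 C following overnight plating.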

[17] = qHTS assay for small molecule activators of the heat shock response signaling pathway (AID 743210; active = well fitted activation curve with a large enough effect in the signal ratio in the repeat runs, with a control signal flat, not every such curve was filed as active; inconclusive = weak or mixed curves; the % refers to the signal ratio;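 note: HeLa cells with beta-lactamase reporter driven by heat shock elements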)
How it was run: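 In HSE-bla HeLa cells, 5 h compound incubation (37 C) precedes addition of LiveBLAzer B/G substrate; after 2.5 h at room temperature, fluorescence intensity indicates reporter induction.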

[18] = qHTS assay to identify small molecule agonists of the peroxisome proliferator-activated receptor delta (PPARd) signaling pathway - cell viability counter screen (AID 743211); note: nearly all actives have a fitted effect of over 55% in size; note: potency is the fitted concentration of half-maximal effect
How it was run: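 Viability was measured as CellTiter-Glo luminescence (30 min, room temperature) in the same wells as the beta-lactamase readout. GeneBLAzer PPARd UAS-bla HEK293H cells received compound after 5 h plating and were incubated 17 h at 37 C.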

[19] = qHTS assay for small molecule agonists of the antioxidant response element (ARE) signaling pathway (AID 743202; active = well fitted activation curve with a large enough effect in the signal ratio in the repeat runs, not every such curve was filed as active; inconclusive = weak or mixed curves, or effect the other way; inactive = no such curve, though single readings can be large or run the other way; the % refers to the signal ratio; note: potency is the fitted concentration of half-maximal effect)
How it was run: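 An ARE-responsive beta-lactamase gene stably integrated in HepG2 cells serves as reporter. After 5 h plating and 16 h compound incubation at 37 C, fluorescence of the B/G FRET substrate was measured.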

[20] = target: Estrogen receptor (Homo sapiens) (UniProt P03372); assay: qHTS assay to identify small molecule agonists of the estrogen receptor alpha (ER-alpha) signaling pathway using the BG1 cell line (AID 743079); settings: BG1Luc4E2 cells, ERE-luciferase agonist, 22 h; activation: at 70.3 µM (top of the series); note: nearly all actives have a fitted effect of over 20% in size; note: potency is the fitted concentration of half-maximal effect

Measured: Potency

CCCCCCCCCCCCCCCC
not listed: [19] | [20]
inactive: all other assays above

CC(C)=C1CC[C@@H](C)CC1=O
not listed: [6] | [20]
inactive: all other assays above

C(=C/c1ccccc1)/c1ccccc1
not listed: [12] | [19]
inactive: all other assays above

CN(C)CCOC(c1ccccc1)c1ccccc1 (tested in a mixture with another compound)
active: [1] 61.6 µM | [4] 49.3 µM
inactive: [2] | [3] | [5] | [20] | [6] | [11] | [14] | [19] | [15] | [16]

COC(=O)CC#N
not listed: [12]
inactive: all other assays above

O=S(=O)(O)CCCN1CCOCC1
not listed: [13] | [17] | [19]
inactive: all other assays above

Cc1cn[nH]c1
not listed: [12]
inactive: all other assays above

Nc1cc(Cl)c([N+](=O)[O-])cc1O
active: [9] 30.4 µM
not listed: [7] | [10] | [11] | [12] | [13] | [19]
inactive: all other assays above

CCCSS/C(CCO)=C(\C)N(C=O)Cc1cnc(C)nc1N
active: [1] 23.7 µM | [8] 26.6 µM
not listed: [12] | [13] | [17]
inactive: all other assays above

CCCC(CC)CCCCCCCN (configuration not stated)
not listed: [13] | [14] | [15] | [17]
inactive: all other assays above

O=Nc1ccc(NO)cc1
active: [10] 31.9 µM | [19] 6.36 µM
not listed: [12]
inactive: all other assays above

C[Si](C)(C)Cl
not listed: [12] | [13] | [19]
inactive: all other assays above

CCN(CC)CCOC(=O)C1(C2CCCCC2)CCCCC1
active: [1] 23.7 µM | [8] 29.8 µM
not listed: [9] | [18]
inactive: all other assays above

CCCCOC(=O)C(C)CC (configuration not stated)
not listed: [11] | [12] | [13] | [16] | [17] | [18]
inactive: all other assays above

CC(CN(C)C)CN1c2ccccc2CCc2ccccc21 (configuration not stated)
active: [1] 11.4 µM | [18] 26.6 µM
not listed: [7] | [8] | [9] | [12] | [13] | [14]
inactive: all other assays above

CCN=c1cc2oc3cc(NCC)c(C)cc3c(-c3ccccc3C(=O)OCC)c-2cc1C
inactive: [2] | [5] | [10]
active: [1] 609 nM and 1.09 µM | [3] 48.8 nM [inconclusive] and 155 nM [inconclusive] | [4] 24.5 µM and 21.9 µM | [6] 172 nM and 217 nM | [7] 3.84 µM and 5.45 µM | [8] 193 nM and 137 nM | [9] 1.21 µM and 1.93 µM | [11] 6.83 µM and 7.7 µM | [14] 10.9 µM and 6.92 µM | [15] 60.9 µM and 30.6 µM | [16] 30.8 µM and 19.5 µM | [18] 48.8 µM and 27.5 µM

O=Cc1ccc(F)cc1
not listed: [12] | [19]
inactive: all other assays above

CCCCCCCC/C=C/CCCOC(C)=O
not listed: [16] | [17] | [19]
inactive: all other assays above

C[C@@H]1CC[C@H]2C(C)(C)[C@H]3C[C@@]12CC[C@@]3(C)O
active: [1] 54.4 µM
not listed: [6] | [12] | [13] | [16] | [17] | [18]
inactive: all other assays above

CCc1ccc(O)c(C(C)(C)C)c1
inactive: [2] | [3] | [4] | [6] | [7] | [10] | [11] | [12] | [16]
active: [1] 61.1 µM | [20] 27.3 µM | [8] 68.6 µM

CCOC(=O)[C@@](C)(N)Cc1ccc(O)c(O)c1
not listed: [19]
inactive: all other assays above

CCc1cccc(C)c1
not listed: [12] | [13]
inactive: all other assays above

CCCCCCCOC(=O)c1ccc(O)cc1
active: [1] 61.1 µM | [3] 54.9 µM [inhibitor] | [5] 55 µM [inconclusive] and 54.9 µM [inconclusive] | [20] 15.4 µM and 19.3 µM | [8] 43.3 µM | [13] 43.6 µM
not listed: [6] | [16] | [17] | [18]
inactive: all other assays above

NCCCCCCNCCCCCCN
not listed: [19]
inactive: all other assays above

CC(=O)Oc1ccc(C2(c3ccc(OC(C)=O)cc3)Oc3ccccc3NC2=O)cc1
active: [1] 5.96 µM | [3] 8.49 µM [inconclusive] | [5] 7.56 µM [inconclusive]
not listed: [6] | [12] | [13] | [19] | [20]
inactive: all other assays above

Cn1cnc2ncnc(N)c21
not listed: [12] | [13]
inactive: all other assays above

O=C(O)Cc1ccc(OCCNC[C@H](O)c2ccccc2)cc1
not listed: [11] | [12] | [17]
inactive: all other assays above

O=C(O)c1cccc(Cl)n1
not listed: [12] | [13] | [16] | [17] | [18] | [19]
inactive: all other assays above
